Screens from PubChem.
SMN2 splice up: increases expression of the SMN2 splice variant; Potency, µM (top dose mostly 46.1 µM), for the others: at the top dose activity change, positive = activation, usual class: activators; 210,000 tested, 2.8% active; HEK293 SMN2-luciferase splicing reporter, luminescence, 30-36 h; further: % of control where 0% means no effect; nearly all actives have a fitted effect of over 55% in size
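HEK293 cells carry an SMN2 minigene-luciferase reporter in which exon 7 inclusion puts luciferase in frame. Cells were seeded at 2000 cells/well, attached for 10-12 hours, then exposed to compounds for 30-36 hours at 37C before ONE-Glo luminescence.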
FLuc modulator: inhibits or activates purified firefly luciferase, miR-21 counter-screen; P08659; 360,000 tested, 6.9% active; purified FLuc, Km substrates, luminescence inhibition; Potency, µM (doses to about 57.5 µM), without a hit: top-dose activity change, negative = inhibition, most hits filed as inhibitors;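 further: plate controls were vehicle for no effect and reference inhibitor for full effect; nearly all actives have a fitted effect of over 55% in size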
Target sequence (P08659 whole entry, looked up): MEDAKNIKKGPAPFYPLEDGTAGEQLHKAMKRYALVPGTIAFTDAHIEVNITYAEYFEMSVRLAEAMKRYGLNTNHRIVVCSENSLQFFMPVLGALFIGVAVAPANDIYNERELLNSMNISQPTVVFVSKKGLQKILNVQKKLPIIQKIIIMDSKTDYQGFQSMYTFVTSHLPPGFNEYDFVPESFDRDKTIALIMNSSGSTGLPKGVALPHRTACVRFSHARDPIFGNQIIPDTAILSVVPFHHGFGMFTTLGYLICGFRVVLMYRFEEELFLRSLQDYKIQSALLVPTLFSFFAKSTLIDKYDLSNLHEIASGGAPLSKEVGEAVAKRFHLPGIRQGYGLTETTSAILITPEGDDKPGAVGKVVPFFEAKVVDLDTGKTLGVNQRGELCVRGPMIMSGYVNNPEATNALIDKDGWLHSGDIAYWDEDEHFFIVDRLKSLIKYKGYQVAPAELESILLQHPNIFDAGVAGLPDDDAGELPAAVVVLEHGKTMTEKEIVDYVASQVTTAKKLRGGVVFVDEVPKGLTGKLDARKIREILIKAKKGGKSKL
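Purified P. pyralis luciferase, 10 nM final, with Km-level 10 uM D-luciferin and 10 uM ATP in 50 mM Tris acetate pH 7.5, 10 mM Mg acetate, 0.01% Tween-20, 0.05% BSA; 6-point qHTS titration about 60 µM downward; luminescence read.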
Rab9 promoter act: Rab9 promoter activation; Huh7 Rab9 promoter-luciferase reporter, luminescence, 24 h; Potency, µM (highest dose often 9.22 µM), inactives show at the highest dose activation, negative = inhibition, most hits filed as activators; 320,000 tested, 2.8% active; further: % of control where 0% means no effect; nearly all actives have a fitted effect of over 60% in size
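Luminescence from Amplite-detected luciferase (10 minutes, ambient) reports Rab9 promoter activation. Before that, stable Rab9-luciferase Huh7 cells (1500/well, reduced-serum OP-MEM I plus 10% FBS) were exposed to compound for 24 hours at 37C.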
ELG1 genotoxic: genotoxicity induction in ELG1-luciferase HEK293T cells. HEK293T ELG1-luciferase reporter, luminescence, 16 h. Potency, µM (series often up to 46 µM), inactives show at the top dose activity change, positive = activation, actives largely listed as activators. 330,000 tested, 1.3% active. AID 504466; further: % of control where 0% means no effect; nearly all actives have a fitted effect of over 60% in size
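HEK293T cells expressing luciferase-tagged ELG1 were treated with compound or DMSO for 16 hr at 37°C. Luciferase activity was then read after 30 min with ONE-Glo at room temperature; rising signal flags genetic stress.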
NPC1 prom act: activators of NPC1 promoter | Huh7 NPC1 promoter luciferase reporter, 24 h | Potency, µM (series often up to 9.22 µM), without a hit: at the top dose activation, usual class: activators | 320,000 tested, 2.4% active | AID 485313; further: % of control where 0% means no effect; nearly all actives have a fitted effect of over 60% in size
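Readout is luciferase luminescence, reflecting NPC1 promoter activation in stably transfected Huh7 cells after 24 h compound exposure at 37 °C in reduced-serum medium with 10% FBS.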
Luc counter: Kinase-Glo luciferase inhibition (counter-screen); Q27757; Kinase-Glo luciferase, ATP luminescence, 8 min; Potency, µM (highest dose often 38.3 µM), inactives show top-dose activity change, negative = inhibition, most hits filed as inhibitors; 200,000 tested, 0.28% active; further: on the % scale 0 is the no-effect control and ±100 the full control effect; nearly all actives have a fitted effect of over 60% in size
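Inhibition of Kinase-Glo luciferase light generation was assessed at 10 uM ATP in pH 7.2 imidazole buffer, with luminescence measured after eight minutes at ambient temperature.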
The depositor's hits bear a star; ? = inconclusive; . = no result shown; [ ] = dose if it differs, or a comment. Most compounds without a hit are left out; they make up all but 7.3% or so of the library. The call rests on the fitted dose curve; in most records, active means well fitted curve in the direction sought with a large enough effect; inconclusive means small, poorly fitted or top-dose-only effect, or another doubt; inactive means no such curve, though single readings can be large; an effect the other way counts as inactive or inconclusive. Potency means the concentration at half of the fitted maximal effect.

SMILES | SMN2 splice up | FLuc modulator | Rab9 promoter act | ELG1 genotoxic | NPC1 prom act | Luc counter
Cc1ccc(NC(=O)Cc2nnc(SCC(=O)Nc3ccc(N4CCOCC4)cc3)n2C)cc1 | . | 12µM* | 0% | 5% | 2% | .
C[C@H]1Cc2c(-c3ccccc3)nc3c(c2CO1)CN(C(=O)c1cccnc1)CC3 | 4%[9.22 µM] | . | . | . | . | -2%[7.66 µM]
COc1ccc(C(=O)Nc2cc3c(cc2Cl)OCCCO3)cc1 | ? | 9.5µM* | 3.5µM* | ? | 2µM* | -3%
O=C(O)CCn1cnc2onc(-c3ccccc3Cl)c2c1=O | -8% | -14% | . | . | . | .
CCOC(=O)C1CCN(C(=O)C2COc3ccccc3C2)CC1 (configuration not stated) | . | -4% | . | . | . | .
Cc1ccc(NC(=O)c2ccc3c(c2)OCO3)cc1Cl | . | 2.7µM* | 0.79µM* | ? | 0.56µM* | .
Cc1ccn2cc(C34CC5CC(CC(C5)C3)C4)nc2c1 | 13% | 6.7µM* | 0% | -3% | -1% | 1%
CCOC(=O)C1(Cc2cccc(OC)c2)CCCN(C(=O)CNC(C)=O)C1 (configuration not stated) | . | 15µM* | 3.2µM* | ? | ? | .
COc1ccc(CCNC(=O)c2ccc(CN3CCOCC3)cc2)cc1 | -15% | ? | -3% | 1% | 12% | -1%
CN(C)S(=O)(=O)c1cccc(NC(=S)N/N=C/c2cc(Br)ccc2O)c1 | . | 19µM* | -38% | 8% | -20% | .
CCc1nnc(NS(=O)(=O)c2ccc(NS(=O)(=O)c3ccc(NC(C)=O)cc3)cc2)s1 | -8% | 1% | -2% | -2% | -4% | 15%
CCOC(=O)C1CCN(c2c(C(=O)c3ccc(C)cc3)cnc3ccc(F)cc23)CC1 | 3% | 2% | . | . | . | .
CN(C)c1ccc(C(=O)Nc2nnc(C3=COCCO3)o2)cc1 | -7% | -17% | 24% | 14% | 21% | -3%
O=C(CSc1nnc(Nc2ccccc2)s1)NC1CCCC1 | . | . | . | -1% | . | .
NS(=O)(=O)c1cc(C(=O)Nc2ccc3c(c2)CCC3)ccc1Cl | . | 17µM* | 4µM* | 10µM* | 3.5µM* | .
CCC(=O)N1c2ccc(S(=O)(=O)CCC(=O)NCc3ccc(OC)cc3)cc2CC1C (configuration not stated) | -15% | -11% | . | . | . | .
COc1ccc(OCc2cc(C(=O)NC3CCOCC3)no2)c2ccccc12 | . | -5% | 4% | 0% | -4% | .
Cc1cc(Cl)c(S(=O)(=O)N/N=C/c2ccc3c(c2)OCO3)c(Cl)c1 | ? | 15µM* | 12% | 6% | 16% | -6%
COC(=O)c1ccc(C2OCC(C)(C)CO2)cc1 | ? | 27µM* | ? | 19% | ? | -2%
CC(C)(C)c1ccc(-c2noc(-c3ccno3)n2)cc1 | . | 1.9µM* | 1.4µM* | ? | 1.3µM* | .
CN1CCN(c2nc(-c3cc4ccccc4o3)cs2)CC1 | 13µM* | 4.8µM* | ? | ? | ? | -1%
Nc1nc(N)c2nn(-c3ccc(C(=O)O)cc3)nc2n1 | 3%[9.22 µM] | . | . | . | . | 0%[7.66 µM]
NC1=NC(=Nc2ccc(Cl)cc2)c2ccccc21 | 7% | 7.6µM* | -5% | 17% | -2% | -3%
CCCOc1ccc(C2=NC(c3ccc(F)cc3)=Nc3ccc(OC)cc3N2)cc1 | 13% | -17% | . | . | . | .
COc1cc(/C=N/Nc2ccc(C(=O)O)cc2)ccc1O | ? | 1.9µM* | ? | ? | ? | -17%
COc1ccc(C(=O)CCc2nc3ccccc3s2)cc1 | 13% | 19µM* | 0% | 15% | 15% | -3%
